# Assay results from ChEMBL document CHEMBL5606458, “ASAP - ZIKV NS2B-NS3 protease fluorescence single point” (2024).
# Screen size: about 2,700 compounds; about 160 (5.9%) showed an effect of 50% or more. The full list was thinned out, with strong results kept by preference.
# Biological target: Nonstructural protein 3 (Zika virus) (UniProt A0A024AXB9)
# [1] = PRVABC59, Concentration 50.0 uM, Number of replicates 1.0
# Chain of Nonstructural protein 3 (Zika virus) (A0A024AXB9 as listed by the source): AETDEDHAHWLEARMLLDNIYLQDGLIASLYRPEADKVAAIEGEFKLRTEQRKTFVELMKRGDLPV
compound,measurement,setting,value
NCc1cccc(NC(=O)[C@@H](NC(=O)OCc2ccccc2)C(C2CCC2)C2CCC2)c1,inhibition,"PRVABC59, Concentration 49.5 uM, Number of replicates 2.0, Standard deviation 1.6304646588102472 %",8.82%
same,inhibition,"PRVABC59, Concentration 99.01 uM, Number of replicates 2.0, Standard deviation 1.5618151976061267 %",76.8%
same,inhibition,"PRVABC59, Concentration 198.0 uM, Number of replicates 2.0, Standard deviation 0.10609407012035098 %",99.1%
NCc1cccc(NC(=O)[C@@H](NC(=O)OCc2ccccc2)C2CCCCC2)c1,inhibition,"PRVABC59, Concentration 49.5 uM, Number of replicates 2.0, Standard deviation 3.670746053577507 %",0.383%
same,inhibition,"PRVABC59, Concentration 99.01 uM, Number of replicates 2.0, Standard deviation 4.852210894307134 %",19.8%
same,inhibition,"PRVABC59, Concentration 198.0 uM, Number of replicates 2.0, Standard deviation 0.07712401232790286 %",99.4%
NCc1cccc(NC(=O)[C@@H](Cc2c[nH]c3ccccc23)NC(=O)OCc2ccccc2)c1,inhibition,"PRVABC59, Concentration 49.5 uM, Number of replicates 2.0, Standard deviation 3.967037724259516 %",6.59%
same,inhibition,"PRVABC59, Concentration 99.01 uM, Number of replicates 2.0, Standard deviation 5.155513103183051 %",30%
same,inhibition,"PRVABC59, Concentration 198.0 uM, Number of replicates 2.0, Standard deviation 1.4247172313715861 %",61.6%
NCc1cccc(NC(=O)[C@H]2CCCN(C(=O)OCc3ccccc3)C2)c1,inhibition,"PRVABC59, Concentration 49.5 uM, Number of replicates 2.0, Standard deviation 2.781365363643047 %",3.4%
same,inhibition,"PRVABC59, Concentration 99.01 uM, Number of replicates 2.0, Standard deviation 2.023258788415892 %",8.89%
same,inhibition,"PRVABC59, Concentration 198.0 uM, Number of replicates 2.0, Standard deviation 2.4646681276670943 %",18.5%
NCc1cccc(NC(=O)[C@H]2Cc3ccccc3N2C(=O)OCc2ccccc2)c1,inhibition,"PRVABC59, Concentration 49.5 uM, Number of replicates 2.0, Standard deviation 1.3458327451813832 %",-2.12%
same,inhibition,"PRVABC59, Concentration 99.01 uM, Number of replicates 2.0, Standard deviation 2.0252321038631718 %",4.14%
same,inhibition,"PRVABC59, Concentration 198.0 uM, Number of replicates 2.0, Standard deviation 4.242354762898987 %",47.3%
COc1cc(COc2cccnc2F)nc(N2CCNCC2)n1,inhibition,"PRVABC59, Concentration 49.5 uM, Number of replicates 2.0, Standard deviation 3.471530038958882 %",9.4%
same,inhibition,"PRVABC59, Concentration 99.01 uM, Number of replicates 2.0, Standard deviation 1.2510762616041597 %",17.8%
same,inhibition,"PRVABC59, Concentration 198.0 uM, Number of replicates 2.0, Standard deviation 5.474495288404173 %",24.4%
CC[C@H]1CCN(c2nccn(CC)c2=O)C1,inhibition,"PRVABC59, Concentration 49.5 uM, Number of replicates 2.0, Standard deviation 1.4176871370399688 %",4.12%
same,inhibition,"PRVABC59, Concentration 99.01 uM, Number of replicates 2.0, Standard deviation 1.8963080974288338 %",10.6%
same,inhibition,"PRVABC59, Concentration 198.0 uM, Number of replicates 2.0, Standard deviation 0.25647537430637324 %",21.7%
CCn1ccnc(N2C[C@@H](O)[C@H](c3c[nH]c4ccccc34)C2)c1=O,inhibition,"PRVABC59, Concentration 49.5 uM, Number of replicates 2.0, Standard deviation 0.5666151507099095 %",7.52%
same,inhibition,"PRVABC59, Concentration 99.01 uM, Number of replicates 2.0, Standard deviation 0.06434104176194275 %",18.6%
same,inhibition,"PRVABC59, Concentration 198.0 uM, Number of replicates 2.0, Standard deviation 0.18264623400765803 %",34.5%
Nc1nc(CN2CCNCC2)nc2ccccc12,inhibition,"PRVABC59, Concentration 99.9 uM, Number of replicates 2.0, Standard deviation 4.738718872161362 %",-7.53%
c1ccc2c([C@H]3CCN(CC[C@H]4CCCO4)C3)c[nH]c2c1,inhibition,"PRVABC59, Concentration 49.5 uM, Number of replicates 2.0, Standard deviation 2.014848974851422 %",6.42%
same,inhibition,"PRVABC59, Concentration 99.01 uM, Number of replicates 2.0, Standard deviation 1.491910771840746 %",12.4%
same,inhibition,"PRVABC59, Concentration 198.0 uM, Number of replicates 2.0, Standard deviation 1.9789597532326375 %",21.4%
O=C(O)c1cccc(NC(=O)c2cccc(OCc3c(Cl)cccc3Cl)c2)c1,inhibition,"PRVABC59, Concentration 49.5 uM, Number of replicates 2.0, Standard deviation 0.05325743212794187 %",8.22%
same,inhibition,"PRVABC59, Concentration 99.01 uM, Number of replicates 2.0, Standard deviation 0.43176580313712193 %",15.3%
same,inhibition,"PRVABC59, Concentration 198.0 uM, Number of replicates 2.0, Standard deviation 0.7170736679224038 %",28.4%
NCc1ccc(C[C@H](NC(=O)c2ccccc2)C(=O)Nc2cccc(CN)c2)cc1,inhibition,"PRVABC59, Concentration 49.5 uM, Number of replicates 2.0, Standard deviation 1.4806761079016821 %",29.4%
same,inhibition,"PRVABC59, Concentration 99.01 uM, Number of replicates 2.0, Standard deviation 0.13484294125181392 %",48.1%
same,inhibition,"PRVABC59, Concentration 198.0 uM, Number of replicates 2.0, Standard deviation 0.4356460105984289 %",65.1%
N=C(N)NCCC[C@H](NC(=O)[C@H](Cc1ccc(CN)cc1)NC(=O)c1ccccc1)B(O)O,inhibition,"PRVABC59, Concentration 10.0 uM, Number of replicates 3.0, Standard deviation 0.04927937550217375 %",100%
same,inhibition,"PRVABC59, Concentration 49.5 uM, Number of replicates 2.0, Standard deviation 0.010099059252786384 %",99.8%
same,inhibition,"PRVABC59, Concentration 49.5 uM, Number of replicates 2.0, Standard deviation 0.01807256864147136 %",99.7%
same,inhibition,"PRVABC59, Concentration 49.5 uM, Number of replicates 2.0, Standard deviation 0.060713041042124986 %",99.8%
same,inhibition,"PRVABC59, Concentration 49.5 uM, Number of replicates 2.0, Standard deviation 0.06905879139685818 %",99.8%
same,inhibition,"PRVABC59, Concentration 49.5 uM, Number of replicates 2.0, Standard deviation 0.08298276144570521 %",99.9%
same,inhibition,"PRVABC59, Concentration 49.5 uM, Number of replicates 2.0, Standard deviation 0.10271153264626066 %",99.3%
same,inhibition,"PRVABC59, Concentration 49.5 uM, Number of replicates 2.0, Standard deviation 0.1066443393745092 %",99.6%
same,inhibition,"PRVABC59, Concentration 49.95 uM, Number of replicates 2.0, Standard deviation 0.961660259200824 %",101%
same,inhibition,"PRVABC59, Concentration 99.01 uM, Number of replicates 2.0, Standard deviation 0.020192723708963373 %",99.9%
same,inhibition,"PRVABC59, Concentration 99.01 uM, Number of replicates 2.0, Standard deviation 0.05005292294196158 %",99.7%
same,inhibition,"PRVABC59, Concentration 99.01 uM, Number of replicates 2.0, Standard deviation 0.0511966198231532 %",99.7%
same,inhibition,"PRVABC59, Concentration 99.01 uM, Number of replicates 2.0, Standard deviation 0.06657179015992734 %",99.4%
same,inhibition,"PRVABC59, Concentration 99.01 uM, Number of replicates 2.0, Standard deviation 0.07055854485426984 %",99.9%
same,inhibition,"PRVABC59, Concentration 99.01 uM, Number of replicates 2.0, Standard deviation 0.0908591644954211 %",99.8%
same,inhibition,"PRVABC59, Concentration 99.01 uM, Number of replicates 2.0, Standard deviation 0.09853596007058937 %",100%
same,inhibition,"PRVABC59, Concentration 99.9 uM, Number of replicates 2.0, Standard deviation 0.9426813647289743 %",101%
same,inhibition,"PRVABC59, Concentration 198.0 uM, Number of replicates 2.0, Standard deviation 0.016157415845136337 %",99.7%
same,inhibition,"PRVABC59, Concentration 198.0 uM, Number of replicates 2.0, Standard deviation 0.0195885064887112 %",99.5%
same,inhibition,"PRVABC59, Concentration 198.0 uM, Number of replicates 2.0, Standard deviation 0.04517602680706901 %",99.6%
same,inhibition,"PRVABC59, Concentration 198.0 uM, Number of replicates 2.0, Standard deviation 0.06178660556739447 %",99.7%
same,inhibition,"PRVABC59, Concentration 198.0 uM, Number of replicates 2.0, Standard deviation 0.09594645769808005 %",99.7%
same,inhibition,"PRVABC59, Concentration 198.0 uM, Number of replicates 2.0, Standard deviation 0.10841922745899998 %",99.2%
same,inhibition,"PRVABC59, Concentration 198.0 uM, Number of replicates 2.0, Standard deviation 0.1903446087692639 %",99.7%
NCc1ccc(C[C@H](NC(=O)c2ccccc2)C(=O)N2CCCCC2)cc1,inhibition,"PRVABC59, Concentration 49.5 uM, Number of replicates 2.0, Standard deviation 1.7023364994641166 %",7.06%
same,inhibition,"PRVABC59, Concentration 99.01 uM, Number of replicates 2.0, Standard deviation 1.0175975565444826 %",12.7%
same,inhibition,"PRVABC59, Concentration 198.0 uM, Number of replicates 2.0, Standard deviation 2.6267332126099125 %",22%
O=Cc1ccc(N2CCC(C(=O)N3CCN(CCc4ccccc4)CC3)CC2)cc1,inhibition,[1],37.9%
Nc1ccc(/C=C/C(=O)C(=O)N2CCN(CCc3ccccc3)CC2)cc1,inhibition,"PRVABC59, Concentration 49.5 uM, Number of replicates 2.0, Standard deviation 1.009989544626084 %",23.1%
same,inhibition,"PRVABC59, Concentration 99.01 uM, Number of replicates 2.0, Standard deviation 0.19781370467497048 %",38.5%
same,inhibition,"PRVABC59, Concentration 198.0 uM, Number of replicates 2.0, Standard deviation 0.599146111439346 %",56%
O=C(/C=C/c1ccccc1)C(=O)N1CCN(CCc2ccccc2)CC1,inhibition,"PRVABC59, Concentration 49.5 uM, Number of replicates 2.0, Standard deviation 0.08274041706676757 %",1.32%
same,inhibition,"PRVABC59, Concentration 99.01 uM, Number of replicates 2.0, Standard deviation 0.30038362391023454 %",6.15%
same,inhibition,"PRVABC59, Concentration 198.0 uM, Number of replicates 2.0, Standard deviation 0.5414096494264544 %",13.3%
same,inhibition,"PRVABC59, Concentration 200.0 uM, Number of replicates 1.0",96.2%
OCCOc1cc(COc2cccnc2F)nc(N2CCNCC2)n1,inhibition,"PRVABC59, Concentration 49.5 uM, Number of replicates 2.0, Standard deviation 1.0649598246775087 %",10.8%
same,inhibition,"PRVABC59, Concentration 99.01 uM, Number of replicates 2.0, Standard deviation 1.1158273619074888 %",21.6%
same,inhibition,"PRVABC59, Concentration 198.0 uM, Number of replicates 2.0, Standard deviation 0.21003831379185828 %",36.7%
NC(=O)c1cn(C[C@H]2CCCN2c2ccnc3ccccc23)nn1,inhibition,"PRVABC59, Concentration 49.5 uM, Number of replicates 2.0, Standard deviation 1.7032876695413104 %",13.6%
same,inhibition,"PRVABC59, Concentration 99.01 uM, Number of replicates 2.0, Standard deviation 1.9821170579482856 %",21.5%
same,inhibition,"PRVABC59, Concentration 198.0 uM, Number of replicates 2.0, Standard deviation 3.129764278957135 %",35.6%
O=Cc1ccc(N2CCC(C(=O)N3CCN(c4ccc([N+](=O)[O-])cc4C(F)(F)F)CC3)CC2)cc1,inhibition,[1],51.4%
O=Cc1ccc(N2CCC(C(=O)N3CCC(CCN4CCCC4)CC3)CC2)cc1,inhibition,[1],40.2%
CS(=O)(=O)c1ccc(N2CCN(C(=O)C3CCN(c4ccc(C=O)cc4)CC3)CC2)c([N+](=O)[O-])c1,inhibition,[1],38.3%
